# A selection: hits, their analogues and other compounds. The true share with any hit is near 2.9%.
# HEK293 viab – counter-screen for SNCA expression inhibitors: cell viability; hit rate 0.12% among 150,000; AID 1671193; Potency, µM (top dose mostly 57.1 µM), for inactives: at the highest dose activity change, negative = cytotoxicity, most hits filed as cytotoxic; HEK-293-SNCA-luc viability, GF-AFC fluorescence, 24 h;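 further: potency means the concentration at half of the fitted maximal effect; 0% = DMSO-treated cells and -100% = medium-only wells without cells; nearly all actives have a fitted effect of over 30% in size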
#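 Cytotoxicity counterscreen: after 24 h compound treatment of genome-edited SNCA-luciferase HEK-293 cells, live-cell protease substrate GF-AFC read by fluorescence after 30 min; activity scaled between DMSO (0%) and medium-only (-100%), curves Hill-fitted.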
# SNCA expr inhib – reduces expression of the alpha-synuclein gene; HEK-293 SNCA-luciferase knock-in, luminescence, 24 h; Potency, µM (titrated, usually from 57.2 µM), inactives show at the top dose activity change, negative = inhibition, hits mostly inhibitors; hit rate 0.17% among 140,000;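 further: potency means the concentration at half of the fitted maximal effect; plate controls were DMSO cells for no effect and cell-free wells for full effect; nearly all actives have a fitted effect of over 45% in size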
# IP6K1 inhibitor – IP6K1 kinase inhibition. Q92551. IP6K1 kinase, ADP-Glo luminescence, 2 h; active compounds read low. activity change, % (series mostly up to about 58 µM). hit rate 0.81% among 140,000. AID 1645851; in the data active means activity change below about -25%; further: on the % scale 0 is the no-effect control and ±100 the full control effect
#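 ADP-Glo luminescence measures ADP made by human IP6K1 during a 2 h RT reaction with ATP/IP6 (mix at 1.3 mM/130 uM); top library doses 57.5 and 19.1 uM final.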
# KDM5B inhibitor – inhibitors of human KDM5B histone demethylase; Q9UGL1; KDM5B demethylase, FDH-coupled NADH fluorescence (FDH is formaldehyde dehydrogenase); Potency, µM (highest dose often 57.7 µM), actives largely listed as inhibitors; hit rate 2.6% among 220,000; further: potency means the concentration at half of the fitted maximal effect; 0% is about no effect; nearly all actives have a fitted effect of over 70% in size
#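 Measured: NADH fluorescence change, 30 min, RT. System: KDM5BΔAP 200 nM final, H3K4me3 peptide, α-KG, Fe(II), ascorbate, NAD⁺ plus FDH, pH 7.5 HEPES. Compounds: titrated, 10 min pre-incubation with enzyme.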
# * = called active by the depositor; i = inactive; u = inconclusive; x = no result shown; [ ] = remark or other dose. Unless noted, the call rests on the fitted dose curve; in most records, active means well fitted curve in the direction sought with a large enough effect; inconclusive means small, poorly fitted or top-dose-only effect, or another doubt; inactive means no such curve, though single readings can be large; an effect the other way counts as inactive or inconclusive.
SMILES,HEK293 viab,SNCA expr inhib,IP6K1 inhibitor,KDM5B inhibitor
COc1ccc(F)cc1-c1ccc(CN2CCC(NC(=O)c3ccccn3)C2)cc1 (centres undefined),x,x,-2,x
COc1cncc(Nc2cnc3ccc(N(C)Cc4ccc(F)cc4)nn23)c1,-1%[87.6 µM],u,-13,35µM*
Cc1ccccc1-c1[nH]nc2ncc(-c3ccnn3C)nc12,5%[87.6 µM],-2%[87.6 µM],4,35µM*
COCC(=O)N1CCc2c(sc3ncnc(N4CCN(C)CC4)c23)C1,5%,-3%,-1,i
CCn1c2c(c(=O)n3ncc(C(=O)Nc4cc(Cl)ccc4OC)c13)CN(Cc1ccc(OC)cc1)CC2,-8%,u,-14,u
CNC(=O)c1ccc2c(c1)n(Cc1ccc(OC)cc1)c(=O)c1ccnn12,10%,46%,9,i
Nc1ccc2c(N3CCCCC3)ncnc2c1,-7%,4%,5,u
CN(C)C[C@@H]1CN(c2ncccn2)C[C@H]1NC(=O)c1cccc(F)c1,u,-9%,4,20µM*
COC(=O)C(NC(=O)N1CCc2nc3cc(-c4ccccc4)[nH]n3c(=O)c2C1)C(C)C (centres undefined),4%,u,13,25µM*
COCCN1CCC2(C1)CN(C)c1ccc(C(=O)NCC3CC3)cc12 (centres undefined),2%[87.6 µM],14%[87.6 µM],-3,35µM*
O=C1Nc2ccc(-c3ccc(Cl)cc3)cc2C(=O)N2CCN(C(=O)C3CCCCC3)C[C@H]12,-19%,u,-8,25µM*
Cc1ccc2c(n1)N(C)[C@H](CO)CCN(CC1CCCCC1)C2,6%[87.6 µM],10%[87.6 µM],-1,35µM*
COc1cccc(C(=O)N2CCCC3(C2)Nc2cccnc2NC3=NCc2ccccc2)c1 (centres undefined),-5%,10%,-3,28µM*
CSc1ccc(CNC(=O)c2cc3c(N(C)Cc4ccccc4)nc(C)cn3n2)cc1,6%,-2%,-10,25µM*
CNC(=O)c1cc(C2CC2)nc2c1c(C1CCN(C(=O)c3ccc(OC)cc3)CC1)nn2C,x,x,-11,x
CNC(=O)CCn1ncc2cc(OCc3ccccc3-c3ccc(OC)cc3)ccc21,-20%[87.6 µM],5%[87.6 µM],-4,32µM*
COc1cc(F)ccc1-c1nc(N2CCOCC2)cc2c1CN(CC1CC1)C2=O,2%[87.6 µM],-4%[87.6 µM],13,35µM*
CC(C)C[C@@H]1N[C@H](C(=O)O)Cc2cn(CC3CCC3)c3cccc1c23,-2%[87.6 µM],-9%[87.6 µM],2,32µM*
COc1ccc(CN2CCNc3cc(Nc4ccccc4)ncc3C2)cc1O,-29%[87.6 µM],u,3,28µM*
COc1ccc(-c2nc3c(c(=O)[nH]2)CCN(C(=O)Nc2ccc4c(c2)CCC4)C3)cc1,-21%,38%,8,i
COc1ccc(-c2cc(C(=O)NCc3ccccc3Cl)c3cnn(C)c3n2)cc1,8%,-12%,8,x
COc1ccc(OCC2(C)COc3ccc(C(=O)N(C)C)cc3N2)cc1 (centres undefined),u,u,-7,i
CC(C)Cc1nc2nccc(-c3ccsc3)n2n1,-1%,15%,-4,28µM*
COc1ccc(-c2nc(N3CCOCC3)cc3c2CN(CC2CC2)C3=O)cn1,4%[87.6 µM],23%[87.6 µM],5,35µM*
CC(=O)Nc1cccc(-c2cc3c(ccn3C)c(C(=O)NCc3c(C)cc(C)[nH]c3=O)n2)c1,-13%,14%,-11,14µM*
SMILES,HEK293 viab,SNCA expr inhib,IP6K1 inhibitor,KDM5B inhibitor
COc1ccc(OCC2(C)COc3ccc(C(=O)N4CCN(C)C(=O)C4)cc3N2)cc1 (centres undefined),9%[87.6 µM],4%[87.6 µM],-8,i
Cc1ccccc1OCC(=O)N1CCc2c(nc3cc(-c4ccccc4Cl)[nH]n3c2=O)C1,2%,3%,28,i
CCOC(=O)[C@H]1C[C@]2(CCCCN(CCOC)C2=O)N(C(=O)CCc2ccccc2)[C@H]1c1ccco1,x,x,4,x
O=C1c2cc(N3CCOCC3)nc(-c3cnc4[nH]ccc4c3)c2CN1CC1CC1,-16%[87.6 µM],10%[87.6 µM],-20,13µM*
CC(C)C(NC(=O)c1ccccn1)C(=O)O (centres undefined),x,x,x,i
c1cncc(-c2ccnc3nc(C4CCC4)nn23)c1,-4%,u,4,u
COCCN1CCOc2nc(-c3ccc(F)c(Cl)c3)ncc2C1=O,5%[87.6 µM],-14%[87.6 µM],4,i
O=C(c1ccc2nc(-c3ccc(F)cc3)cn2c1)N1CCC(F)CC1,-7%,85%,-4,28µM*
O=C(c1ccn(C(F)F)n1)N1CCc2nc(-c3ccc(Cl)cc3)[nH]c2C1,-11%,27%,0,i
CN1C(=O)c2ccc(NC(=O)C[C@H]3NC(=O)c4ccccc4NC3=O)cc2C1=O,-2%,13%,-8,25µM*
CC1(C(=O)NCC2CC2)CCCc2cnc(NCc3ccccc3)nc21 (centres undefined),1%[87.6 µM],u,0,35µM*
O=C(Nc1ccc(Cl)cc1)c1nc2c(o1)CCN(Cc1nccs1)CC2,-8%[87.6 µM],10%[87.6 µM],10,i
CCN(CC)CCCNC(=O)c1ccc2c(c1)NC(=O)C(CS(=O)(=O)Cc1ccc(F)cc1Cl)N2 (centres undefined),7%,6%,-10,u
COc1ccc2cc(CN(C)C(=O)CNC(=O)c3ccc(Cl)cc3)ccc2c1,x,x,x,i
Cc1ccc(-n2nc3c(=O)n(CCCC(=O)NC(C)c4ccccc4)nc(C)c3c2C)cc1 (centres undefined),2%,28µM*,0,i
CCOC(=O)c1ccc(N2CCN(CCC3c4cccnc4C(=O)N3c3c(C)cccc3C)CC2)cc1 (centres undefined),-15%[23.9 µM],-3%[25.6 µM],-1,x
Cc1ccc(S(=O)(=O)c2ccc([N+](=O)[O-])o2)cc1,9.5µM*,x,-8,x
c1ccc(-c2nnc3ccc(-c4ccoc4)nn23)nc1,-7%[87.6 µM],-26%[87.6 µM],-17,32µM*
O=C(O)COc1ccc(-c2nccc3c2C(=O)N(Cc2c[nH]c4ccccc24)CC(COc2ccc(F)cc2F)O3)cc1 (centres undefined),-2%,7%,9,i
CCOc1ccc(-c2cc3c(=O)n(CCNC(=O)c4ccc(Cl)cc4)ccn3n2)cc1,8%,86%,-10,i
Cc1cccc(CN2CCCC3(CCN(C(=O)Cc4cccnc4)C3)C2=O)c1 (centres undefined),-16%,-18%,32,i
CCc1noc(-c2cn(C3CCN(C(=O)c4cccc5[nH]ccc45)CC3)nn2)n1,5%,21%,44,32µM*
COc1cccc(CCC(=O)NC(C)C(=O)N2CCN(c3ccccn3)CC2)c1 (centres undefined),-10%,-8%,2,22µM*
CNC(=O)c1cc2cccnn2n1,5%[87.6 µM],9%[87.6 µM],-3,32µM*
CCOc1ccc(-c2cc3c(=O)n(CCNC(=O)c4ccc(C)cc4)ccn3n2)cc1,7%,106%,-2,i
O=c1c2nc(-c3cccnc3)ccc2ncn1-c1ccc(F)cc1F,-18%[87.6 µM],3%[87.6 µM],21,i
OCC1CN(c2ncccn2)CC12CCN(Cc1cccnc1)CC2 (centres undefined),-10%,-5%,10,u
CCS(=O)(=O)c1oc(-c2ccc(F)cc2)nc1S(=O)(=O)c1ccc(Br)cc1,16µM*,u,-9,u

# Screening results as filed in PubChem.
